Test results as given in the supplement of paper PMC6897291.
Counter-ions that a name gives are not always drawn.

These compounds were tested on U-2932 (assay: growth inhibition by drug plus 177Lu-lilotomab satetraxetan (1 - RLU/untreated control) (fraction); higher = stronger inhibition). Settings: 10 nM; time (day): 6; 177Lu-lilotomab satetraxetan 1 ug/ml.
Summary of the method: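 Growth inhibition was calculated from RealTime-Glo RLU against untreated no-drug wells. Values equal 1 − RLU/mean of 48 untreated no-drug wells per plate, read daily from day 3 after 1 h at 37°C. RIVA and U-2932 cells, with or without 18 h pretreatment by a radiolabelled anti-CD37 antibody conjugate (~600 MBq/mg; 0.5 µg/ml RIVA, 1 µg/ml U-2932), were washed and plated at 3,000 cells/well on compound-printed plates at 10/100 nM (RIVA) or 10/1,000 nM (U-2932).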

Row | Structure (SMILES) | growth inhibition by drug plus 177Lu-lilotomab satetraxetan
1 | Nc1nc2[nH]cc(CCc3ccc(C(=O)N[C@@H](CCC(=O)O)C(=O)O)cc3)c2c(=O)[nH]1 [Pemetrexed] | 0.0568
2 | COc1cc2nccc(Oc3ccc(NC(=O)Nc4cc(C)on4)c(Cl)c3)c2cc1OC [Tivozanib (AV-951)] | 0.144
3 | CCC(=O)N1CCN(c2ccc(-n3c(=O)ccc4cnc5ccc(-c6cnc7ccccc7c6)cc5c43)cc2C(F)(F)F)CC1 [Torin 1] | 0.242
4 | COc1cccc2c1C(=O)c1c(O)c3c(c(O)c1C2=O)C[C@@](O)(C(=O)CO)C[C@@H]3O[C@H]1C[C@H](N)[C@@H](O)[C@H](C)O1 [Epirubicin Hydrochloride] | 0.484
5 | Clc1ccc(Nc2nnc(Cc3ccncc3)c3ccccc23)cc1 [Vatalanib dihydrochloride (PTK787)] | 0.0638
6 | COc1cc2nccc(Oc3ccc(NC(=O)C4(C(=O)Nc5ccc(F)cc5)CC4)cc3)c2cc1OC [XL-184 free base (Cabozantinib)] | 0.164
7 | C[C@@H](O[C@H]1OCCN(Cc2n[nH]c(=O)[nH]2)[C@H]1c1ccc(F)cc1)c1cc(C(F)(F)F)cc(C(F)(F)F)c1 [Aprepitant (MK-0869)] | -0.121
8 | COc1cc2c(cc1O)CC[C@@H]1[C@@H]2CC[C@]2(C)[C@@H](O)CC[C@@H]12 [2-Methoxyestradiol] | 0.11
9 | CNCc1ccc(-c2[nH]c3cc(F)cc4c3c2CCNC4=O)cc1 | 0.222
10 | CC[C@@]1(O)C(=O)OCc2c1cc1n(c2=O)Cc2cc3c(CN(C)C)c(O)ccc3nc2-1 [Topotecan HCl] | 0.67
11 | Nc1cc(C(F)(F)F)c(-c2cc(N3CCOCC3)nc(N3CCOCC3)n2)cn1 | -0.0143
12 | CC(C)(C)c1ccc(S(=O)(=O)/C=C/C#N)cc1 | 0.0727
13 | C[C@]1(c2nc3c(C(N)=O)cccc3[nH]2)CCCN1 [ABT-888 (Veliparib)] | 0.166
14 | Cc1ccc(NC(=O)c2ccc(CN3CC[C@H](N(C)C)C3)c(C(F)(F)F)c2)cc1Nc1nccc(-c2cncnc2)n1 [Bafetinib (INNO-406)] | 0.239
15 | C[C@]12CC[C@@H]3c4ccc(O)cc4CC[C@H]3[C@@H]1CCC2=O [Estrone] | 0.0988
16 | O=C(c1ccc(OCCN2CCCCC2)cc1)c1c(-c2ccc(O)cc2)sc2cc(O)ccc12 [Evista (Raloxifene Hydrochloride)] | 0.0818
17 | CCN(CC)CCNC(=O)c1c(C)[nH]c(/C=C2\C(=O)Nc3ccc(F)cc32)c1C [Sunitinib Malate (Sutent)] | 0.0273
18 | CCOc1ccc(Nc2nc(-c3c(C)nc4ccccn34)cs2)cc1 | 0.311
19 | C=CC(=O)N1CCC[C@@H](n2nc(-c3ccc(Oc4ccccc4)cc3)c3c(N)ncnc32)C1 | 0.6
20 | CS(=O)(=O)c1cccc(CNc2nc(Nc3ccc4c(c3)CCC(=O)N4)ncc2C(F)(F)F)c1 | 0.199
21 | CC(NC(=O)c1ccccc1/N=C/c1c(O)ccc2ccccc12)c1ccccc1 (stereo not given) [Sirtinol] | 0.164
22 | CN(Cc1cnc2nc(N)nc(N)c2n1)c1ccc(C(=O)N[C@@H](CCC(=O)O)C(=O)O)cc1 [Abitrexate (Methotrexate)] | 0.0372
23 | OCCn1cc(-c2cnc3nnn(Cc4ccc5ncccc5c4)c3n2)cn1 | 0.105
24 | COc1cc(Nc2ncc(F)c(Nc3ccc4c(n3)NC(=O)C(C)(C)O4)n2)cc(OC)c1OC [R406(free base)] | 0.0813
25 | COc1cccc2c1C(=O)c1c(O)c3c(c(O)c1C2=O)C[C@@](O)(C(=O)CO)C[C@@H]3O[C@H]1C[C@H](N)[C@H](O)[C@H](C)O1 [Doxorubicin (Adriamycin)] | 0.687
26 | CN(NC(=O)CC(=O)NN(C)C(=S)c1ccccc1)C(=S)c1ccccc1 [Elesclomol] | 0.935
27 | CN(C)CCOc1ccc(/C(=C(/CCCl)c2ccccc2)c2ccccc2)cc1 [Toremifene Citrate (Fareston, Acapodene)] | 0.262
28 | CN1CCN(CCOc2cc(OC3CCOCC3)c3c(Nc4c(Cl)ccc5c4OCO5)ncnc3c2)CC1 [Saracatinib (AZD0530)] | 0.0536
29 | CC(C)C[C@H](NC(=O)[C@H](Cc1ccccc1)NC(=O)c1cnccn1)B(O)O [Bortezomib (Velcade)] | 0.98
30 | Cn1cncc1[C@@](N)(c1ccc(Cl)cc1)c1ccc2c(c1)c(-c1cccc(Cl)c1)cc(=O)n2C [Tipifarnib (Zarnestra)] | 0.1
